Compounds with a hit are over-represented: about 2.3% of the library has one in this group of screens.
CHRM1 PAM = human M1 muscarinic receptor positive allosteric modulators, primary screen, CHO-K1 cells, Fluo-8 calcium fluorescence, 1536-well | activation, % at 3 µM | Muscarinic acetylcholine receptor M1 (Homo sapiens), P11229 | 360,000 tested, 0.088% active | AID 588819, 2011 | CHO-K1 hM1, ACh EC20; 0% = ACh EC20, 100% = maximal ACh; in the data active means activation above about 19%, passing the limit was not always enough
Target sequence (P11229 whole entry, looked up): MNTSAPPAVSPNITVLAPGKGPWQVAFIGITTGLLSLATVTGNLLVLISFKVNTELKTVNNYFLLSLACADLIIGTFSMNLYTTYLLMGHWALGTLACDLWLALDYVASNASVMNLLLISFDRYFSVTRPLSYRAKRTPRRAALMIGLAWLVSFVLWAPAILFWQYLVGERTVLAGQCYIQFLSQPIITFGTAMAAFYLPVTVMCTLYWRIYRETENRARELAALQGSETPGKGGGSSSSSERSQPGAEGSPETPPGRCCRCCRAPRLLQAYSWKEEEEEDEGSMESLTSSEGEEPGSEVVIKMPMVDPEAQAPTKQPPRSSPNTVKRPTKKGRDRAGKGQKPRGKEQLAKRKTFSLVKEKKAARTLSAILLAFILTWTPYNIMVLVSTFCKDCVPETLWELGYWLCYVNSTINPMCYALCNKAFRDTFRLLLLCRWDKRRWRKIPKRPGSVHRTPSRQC
CHO-K1 Ca PAM = nonselective calcium activators in parental CHO-K1 cells, primary screen, counter-screen for M1 PAM project, cell-based, Fluo-8 calcium fluorescence, full deck, 1536-well | ATP EC20; 0% at ATP EC20, 100% at ATP max | activation, % at 3 µM | 360,000 tested, 0.02% active;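 active means activation above the run cutoff, the mean activation of all test compounds plus 3 SD, cut at about 40% in these data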;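 further: peak over basal fluorescence ratio in a 140 s read after ATP addition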
CHO-K1 Ca ag = counter-screen for M1 agonists: effect in parental CHO-K1 cells | 360,000 tested, 0.48% active | activation, % at 3 µM | Fluo-8 calcium fluorescence; scaled to maximal ATP response, vehicle zero; in the data active means activation above about 15%;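 further: untransfected CHO-K1 host cells lacking M1 receptor as counterscreen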
M1 antag = human M1 muscarinic receptor antagonists, primary screen, CHO-K1 cells, Fluo-8 calcium fluorescence, 1536-well | Muscarinic acetylcholine receptor M1 (Homo sapiens), P11229 | CHO-K1 hM1, ACh EC80 antagonist | inhibition, % at 3 µM | 360,000 tested, 1.3% active | AID 588852, 2011;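 active means percent inhibition above its own plate's cutoff, namely the mean of that plate's compound wells plus 3 SD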;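 further: peak over basal fluorescence ratio during 140 s after agonist addition; 0% = ACh EC80 plus DMSO and 100% = DMSO alone without agonist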
M1 ag = human M1 muscarinic receptor agonists, primary screen, Fluo-8 calcium fluorescence, CHO-K1 cells, HTS. Muscarinic acetylcholine receptor M1 (Homo sapiens), P11229. CHO-K1 hM1, agonist mode; 0% DMSO, 100% acetylcholine EC100. activation, % at 3 µM. 360,000 tested, 0.33% active. AID 588814, 2011;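 active means activation above the run's mean compound activation plus 3 SD, cut at about 16% in these data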;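 further: peak over basal fluorescence ratio within a 140 s kinetic read after compound addition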
CHO-K1 Ca antag = nonselective inhibitor or artifact in parental CHO-K1 cells | 360,000 tested, 0.6% active | ATP-induced calcium, Fluo-8 fluorescence | inhibition, % at 3 µM;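 active means inhibition above a per-plate cutoff, the plate's mean sample inhibition plus 3 SD, cut at about 24% in these data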;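 further: 0% = DMSO plus EC80 ATP and 100% = DMSO alone without ATP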
The depositor's hits bear a star; · = not tested or not shown.

SMILES	CHRM1 PAM	CHO-K1 Ca PAM	CHO-K1 Ca ag	M1 antag	M1 ag	CHO-K1 Ca antag
COc1ccccc1Oc1ccc2c(c1)C(=O)N(c1cccc3ncccc13)C2=O	-8	1	11	25	10	24*
O=S(=O)(Nc1ccc(Nc2ccccc2)cc1)c1ccc(F)cc1	9	-26	-1	-10	0	24*
COc1ccc(CN(C)C(=O)[C@H]2O[C@@H](n3cnc4c(N)ncnc43)[C@H](O)[C@@H]2O)cc1OC	4	11	8	-29	11	-3
c1ccc(Oc2cccc(CN3CCCCC3)c2)cc1	-32	-7	0	46*	-13	1
CC(C)c1ccc(NC(=O)[C@@H](C)NC(=O)[C@@H]2Cc3ccccc3CN2)cc1	-23	16	1	37*	-5	-17
Cc1ccc(S(=O)(=O)NC2=NCN(Cc3ccccc3)CN2)cc1	5	9	0	-11	-2	-2
O=C(Nc1ccc(C(=O)O)cc1)/C(=C\c1ccc([N+](=O)[O-])cc1)NC(=O)c1ccc(Br)cc1	-9	-18	-1	6	-3	28*
CNC(=S)N(CCc1c(C)[nH]c2ccc(C)cc12)Cc1cccnc1	-3	-4	0	2	-1	13
O=C(NC(=S)Nc1ccc(S(=O)(=O)Nc2nccs2)cc1)C1CC1	3	9	1	-10	-2	-10
CCN(C(=O)CN1C(=O)COc2ccc(S(=O)(=O)N3CCCCCC3)cc21)c1cccc(C)c1	2	24	35*	-1	3	-8
COc1cc(OC)cc(C(=O)Nc2cccc3cccnc23)c1	7	-3	-1	-6	-4	3
COC(=O)[C@H](Cc1c[nH]c2ccccc12)NC(=O)Cc1c[nH]c2ccccc12	4	8	13	-8	2	-6
COC(=O)CSc1nc2c(c(=O)n(C)c(=O)n2C)n1CCCc1ccccc1	-1	7	0	-10	-2	-10
CN1CCC(CC(C(=O)N2CCCC2)(c2ccccc2)c2ccccc2)C1 (configuration not stated)	-27	-17	1	61*	-8	-7
O=C(NN1C(=O)/C(=C/c2ccc(O)cc2)SC1=S)c1ccccc1O	-2	-6	5	14	11	-6
CCCc1cc(=O)[nH]c(SCC(=O)Nc2ccc(Br)cc2Br)n1	-13	11	6	22	-5	11
NC(=O)CSc1nnc(CSc2ncccn2)n1-c1ccccc1	10	27	1	-10	0	-5
CCOC(=O)c1ccc(CNCc2ccc(C)cc2)cc1	-24	15	1	66*	-10	-14
CC(=O)Nc1ccc(S(=O)(=O)N2CCc3cc4c(cc3C2C)OCCCO4)cc1 (configuration not stated)	-1	8	2	4	-4	-4
CCn1c(CCC(=O)O)nc2cc(S(=O)(=O)N(C)C)ccc21	4	-15	0	-5	-7	30*
CCOC(=O)N1CCC(NC(=O)c2cc(C(=O)Nc3ccc(OCC)cc3)ccc2CO)CC1	3	10	0	-4	-3	-9
O=C(Nc1cccc2c1CCCC2)c1ccccc1Br	4	13	1	-10	-9	-3
C=CCC1NS(=O)(=O)OC(CCc2ccccc2)C1O (configuration not stated)	7	1	0	-8	-3	10
COCCN(CC(=O)Nc1cccc(C)c1C)C(=O)Cc1sc(C)nc1-c1ccc(F)cc1	10	16	0	-7	-2	-14
COc1ccc(C2=NOC(Cn3c(Cc4ccc(Cl)cc4)nc4c3c(=O)n(C)c(=O)n4C)C2)cc1 (configuration not stated)	-9	-7	0	31*	0	4
SMILES	CHRM1 PAM	CHO-K1 Ca PAM	CHO-K1 Ca ag	M1 antag	M1 ag	CHO-K1 Ca antag
CCOc1cccc(/C=C(/C#N)c2nc3ccccc3[nH]2)c1OCC(=O)O	4	14	1	-11	-1	-3
COc1ccc(COc2cc(-c3cccc(OC)c3)nc3ccc(NC(=O)c4ccc(N(C)C)cc4)cc23)cc1	-23	-6	0	40*	-6	1
CC(=NNC(=O)c1ccncc1)c1ccc2ccccc2c1O	-27	-20	69*	29	70*	16
NC(=O)c1ccsc1NC(=O)COC(=O)CNC(=O)c1ccc(Cl)cc1	-3	29	9	-9	4	-22
C[C@H](CO)N1C[C@H](C)[C@@H](CN(C)S(=O)(=O)c2cccs2)Oc2ccc(NC(=O)NC3CCCCC3)cc2C1=O	-33	13	0	44*	-11	-8
CCNC(=O)C1(C)CCCN(Cc2cccc(Oc3ccccc3)c2)C1 (configuration not stated)	11	-6	0	-20	-8	13
COc1cccc(S(=O)(=O)Nc2ccc(C(=O)Nc3ccncc3)cc2)c1	1	12	2	4	-7	-5
O=C(Nc1ccccc1N1CCOCC1)c1ccccc1NS(=O)(=O)c1ccc(F)cc1	-5	11	2	8	0	3
CCOC(=O)C1CCCN(CCC(=O)Nc2cc(C)cc(C)c2)C1 (configuration not stated)	-6	15	0	5	21*	-13
CC1CCC(C(C)C)C(OC(=O)Cn2c(-c3ccc(Cl)cc3)[n+](C)c3ccccc32)C1 (configuration not stated)	-19	-14	1	42*	-4	11
CN(CCO)C(=O)C1CCN(c2ncc(C(F)(F)F)cc2Cl)CC1	0	23	4	4	-5	-8
CC(=O)c1c(COC(=O)c2ccco2)nc2ccccc2[n+]1[O-]	5	16	4	-20	-1	-13
O=C(NNC(=S)NC(=O)c1ccc(F)cc1)c1ccncc1	-4	5	1	1	-1	-4
Cc1cc(N2CCCCC2)nc(N2CCCCC2)n1	-14	23	2	15	28*	-5

Screening data as filed in PubChem BioAssay.
